Inconclusive results are not listed. Entries that show only a call come without a potency. The source made the active and inactive calls. Calls follow the shape of the dose curve; as a rule, active = well fitted curve in the direction sought with a large enough effect; inconclusive = small, poorly fitted or top-dose-only effect, or another doubt; inactive = no such curve, though single readings can be large; an effect the other way counts as inactive or inconclusive.
Columns and labels:
[1] = target: Luciferin 4-monooxygenase (Photinus pyralis) (UniProt P08659); assay: Biochemical firefly luciferase enzyme assay for NPC (AID 624030);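 also: purified P. pyralis luciferase at 10 nM with luciferin and ATP substrate; series mostly up to about 59 µM; nearly all actives have a fitted effect of over 70% in size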
Luciferin 4-monooxygenase (Photinus pyralis), sequence (P08659 whole entry, looked up): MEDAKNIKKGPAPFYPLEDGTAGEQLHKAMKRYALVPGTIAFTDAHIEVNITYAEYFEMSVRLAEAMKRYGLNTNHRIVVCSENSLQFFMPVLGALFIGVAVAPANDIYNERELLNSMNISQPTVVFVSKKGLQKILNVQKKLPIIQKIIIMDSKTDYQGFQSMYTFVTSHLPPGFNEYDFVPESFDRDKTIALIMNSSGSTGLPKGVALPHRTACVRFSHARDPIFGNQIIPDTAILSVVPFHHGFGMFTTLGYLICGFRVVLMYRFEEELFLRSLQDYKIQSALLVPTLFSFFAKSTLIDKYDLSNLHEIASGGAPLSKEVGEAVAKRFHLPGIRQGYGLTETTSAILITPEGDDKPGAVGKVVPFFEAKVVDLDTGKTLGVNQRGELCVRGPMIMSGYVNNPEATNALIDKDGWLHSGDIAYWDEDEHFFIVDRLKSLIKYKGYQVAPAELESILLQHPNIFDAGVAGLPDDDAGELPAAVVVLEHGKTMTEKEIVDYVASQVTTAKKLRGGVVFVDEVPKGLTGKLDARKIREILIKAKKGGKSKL
Summary of the method: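 Direct inhibition of firefly luciferase enzyme (10 nM final, 50 mM Tris Acetate) assessed by luminescence within 5 minutes. Percent activity scaled between DMSO and PTC124 positive control, with concentration-effect curves classified by fit quality and response.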

[2] = target: Voltage-gated inwardly rectifying potassium channel KCNH2 (Homo sapiens) (UniProt Q12809); assay: qHTS Assay for Small Molecule Inhibitors of the Human hERG Channel Activity (AID 588834);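 also: top concentration of the series differs between compounds; lower thallium flux fluorescence means stronger hERG block; nearly all actives have a fitted effect of over 50% in size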
Voltage-gated inwardly rectifying potassium channel KCNH2 (Homo sapiens), sequence (Q12809 whole entry, looked up): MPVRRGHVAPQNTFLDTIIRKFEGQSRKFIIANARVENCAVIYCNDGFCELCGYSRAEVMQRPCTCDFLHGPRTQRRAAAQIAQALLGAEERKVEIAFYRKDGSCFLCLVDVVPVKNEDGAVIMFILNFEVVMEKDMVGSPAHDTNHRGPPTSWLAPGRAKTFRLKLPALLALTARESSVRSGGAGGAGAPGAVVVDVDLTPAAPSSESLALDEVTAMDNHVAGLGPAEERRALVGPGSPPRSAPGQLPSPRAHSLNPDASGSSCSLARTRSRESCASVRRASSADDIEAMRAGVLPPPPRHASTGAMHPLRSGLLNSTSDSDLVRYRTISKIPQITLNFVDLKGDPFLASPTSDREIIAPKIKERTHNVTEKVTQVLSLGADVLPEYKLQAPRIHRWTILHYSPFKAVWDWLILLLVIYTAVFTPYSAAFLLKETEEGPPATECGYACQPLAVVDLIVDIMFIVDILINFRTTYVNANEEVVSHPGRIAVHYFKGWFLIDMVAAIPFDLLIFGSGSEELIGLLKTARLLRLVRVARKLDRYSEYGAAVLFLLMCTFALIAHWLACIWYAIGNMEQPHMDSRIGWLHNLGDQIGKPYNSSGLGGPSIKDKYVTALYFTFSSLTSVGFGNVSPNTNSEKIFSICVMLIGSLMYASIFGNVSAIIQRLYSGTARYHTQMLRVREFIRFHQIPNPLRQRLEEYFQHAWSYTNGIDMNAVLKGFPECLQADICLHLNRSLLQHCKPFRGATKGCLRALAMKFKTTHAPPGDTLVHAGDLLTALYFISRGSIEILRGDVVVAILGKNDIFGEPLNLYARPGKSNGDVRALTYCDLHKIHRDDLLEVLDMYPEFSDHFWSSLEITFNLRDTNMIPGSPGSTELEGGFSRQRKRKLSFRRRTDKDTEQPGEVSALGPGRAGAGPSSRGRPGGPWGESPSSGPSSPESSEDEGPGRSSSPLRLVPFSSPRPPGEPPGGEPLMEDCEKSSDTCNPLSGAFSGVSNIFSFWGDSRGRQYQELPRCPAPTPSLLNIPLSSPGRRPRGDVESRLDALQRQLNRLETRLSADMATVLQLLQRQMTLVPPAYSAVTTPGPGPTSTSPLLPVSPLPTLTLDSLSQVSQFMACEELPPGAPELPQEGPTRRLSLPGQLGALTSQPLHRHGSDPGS
Summary of the method: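 U2OS cells transduced with hERG via BacMam (MOI ~100), plated 2000/well, loaded with FluxOR thallium dye, compound ~10 min, then stimulation buffer; fluorescence decrease read kinetically; AC50 from Hill fits.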

[3] = S16 Schwann cell viability assay (CellTiter-Glo assay) (AID 624031);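 also: native untransfected S16 rat Schwann cells; cellular ATP luminescence as a viability measure; series mostly up to about 58 µM; nearly all actives have a fitted effect of over 70% in size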
Summary of the method: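 Cells were seeded at 500-750 per well in phenol red-free DMEM with 10% FBS and left overnight. Compounds or DMSO were pinned in, incubation ran 24 h at 37 °C/5% CO2, then CellTiter-Glo reagent was added and luminescence measured.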

Compound | Potency [1] | Potency [2] | Potency [3]
CC(C)c1nc(CN(C)C(=O)N[C@H](C(=O)N[C@@H](Cc2ccccc2)C[C@H](O)[C@H](Cc2ccccc2)NC(=O)OCc2cncs2)C(C)C)cs1 | inactive |  | 
Cc1cccc(C)c1OCC(=O)N[C@@H](Cc1ccccc1)[C@@H](O)C[C@H](Cc1ccccc1)NC(=O)[C@H](C(C)C)N1CCCNC1=O | inactive |  | 
CN(C)CCc1c[nH]c2ccc(Cn3cncn3)cc12 | inactive |  | 
C=C(c1ccc(C(=O)O)cc1)c1cc2c(cc1C)C(C)(C)CCC2(C)C |  | inactive | inactive
C=CCc1cc(OC)c(O)c(C(=O)NCCO)c1 | inactive |  | inactive
COc1cc2c(cc1OC)C1CC(=O)C(CC(C)C)CN1CC2 (centres undefined) | inactive |  | 
COc1cc(C(C)=O)ccc1OCCCN1CCC(c2noc3cc(F)ccc23)CC1 | inactive |  | 
O=C(O)c1cc(=O)c2c(OCC(O)COc3cccc4oc(C(=O)O)cc(=O)c34)cccc2o1 | inactive | inactive | inactive
O=C(O)c1cccnc1Nc1cccc(C(F)(F)F)c1 |  | inactive | inactive
Cc1nc2n(c(=O)c1CCN1CCC(c3noc4cc(F)ccc34)CC1)CCCC2 | inactive |  | 
COc1ccc2cc([C@H](C)C(=O)O)ccc2c1 | inactive |  | inactive
O=C1c2ccccc2-c2n[nH]c3cccc1c23 |  | inactive | inactive

From PubChem BioAssay (NCATS)
